The list is not random: actives were taken first. Their share in the collection is about 3.5%.
TEAD-YAP inh – TEAD-YAP interaction inhibition, primary screen, TEAD-YAP interaction inhibitor project, luminescence, HEK-TIYL cells | TEAD-Gal4/YAP UAS-luciferase luminescence | actives 1.4% (n = 640,000) | inhibition, % at 9.12 µM; in the data active means inhibition above about 32%;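 further: 0% = median of test compound wells and 100% = reference inhibitor wells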
GPR151 ag – activators of human GPR151, primary screen, cell-based, PathHunter beta-arrestin, luminescence. PathHunter beta-arrestin GPR151 cells. activation, % at 11.2 µM. actives 1% (n = 650,000). AID 1508602, 2020; in the data active means activation above about 4.9%;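 further: 0% = median of compound wells and 100% = cells with positive control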
Target sequence (Q8TDV0 whole entry, looked up): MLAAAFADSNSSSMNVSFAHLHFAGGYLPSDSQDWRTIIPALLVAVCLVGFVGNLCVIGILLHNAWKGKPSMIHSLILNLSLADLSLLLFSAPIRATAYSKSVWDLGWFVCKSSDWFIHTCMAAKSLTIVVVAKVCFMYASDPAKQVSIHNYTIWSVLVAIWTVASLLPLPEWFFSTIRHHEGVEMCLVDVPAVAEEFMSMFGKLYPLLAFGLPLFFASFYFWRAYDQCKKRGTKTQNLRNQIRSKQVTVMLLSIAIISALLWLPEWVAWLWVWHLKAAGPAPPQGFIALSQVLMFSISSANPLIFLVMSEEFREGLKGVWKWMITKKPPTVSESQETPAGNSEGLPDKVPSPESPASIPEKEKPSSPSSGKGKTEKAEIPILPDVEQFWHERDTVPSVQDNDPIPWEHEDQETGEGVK
MITF primary – MITF inhibitors, primary screen, biochemical, AlphaScreen, human. actives 0.91% (n = 650,000). AID 1259374, 2018. AlphaScreen MITF homodimerization, bead proximity signal. inhibition, % at 2.6 µM; in the data active means inhibition above about 50%;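 further: 0% = vehicle wells with protein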
FBW7 act – FBW7 E3 ligase activators, primary screen, biochemical, AlphaScreen, human; AlphaScreen FBW7–phospho-cyclin E peptide binding, activator screen; normalized activity (activation), % at 26.1 µM; F-box/WD repeat-containing protein 7 (Homo sapiens), Q969H0; actives 0.13% (n = 650,000); in the data active means normalized activity above about 1.9%;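 further: purified mutant Fbw7 with reduced substrate affinity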
GPR151 conf act – GPR151 activators, triplicate retest, confirmation, cell-based, PathHunter beta-arrestin, luminescence. shares compounds with GPR151 ag. GPR151 PathHunter beta-arrestin cells, 90 min; % of EA-reagent control over plate median. activation, % at 11.2 µM. 6,700 tested, under 10 active. AID 1508609, 2020;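 active means mean percent activation across replicates above the confirmation screen cutoff of 4.91%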
GPR119 ag – GPR119 activators in beta-arrestin cells, counter-screen for GPR151 activator project, cell-based, PathHunter beta-arrestin, luminescence, triplicate; shares compounds with GPR151 ag; 90 min; 0 = compound-well median, 100 = enzyme-acceptor control; activation, % at 11.2 µM; actives 0.3% (n = 6,700); AID 1508611, 2020;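 active means mean percent activation in the counterscreen above 29.09%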;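 further: counterscreen on off-target GPR119 to flag nonselective hits from the GPR151 activator screen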
* hit, by the source's call; x = not tested or not shown; ! = not active in a repeat.

SMILES	TEAD-YAP inh	GPR151 ag	MITF primary	FBW7 act	GPR151 conf act	GPR119 ag
CCC(=O)NC(c1cccs1)c1cc([N+](=O)[O-])c2cccnc2c1O (stereo unspecified)	2	1	45	-1	x	x
Cc1ccc(NC(=O)CO/N=C(\N)c2nonc2N)cc1	7	5.9*	8	0	1	-6
CS(=O)(=O)N1CCN(c2ccc(C(=O)N3CCOCC3)cc2[N+](=O)[O-])CC1	5	7.6*	13	1	0	1
Cc1nn(C)c(C)c1-c1ccc2nc(C(C)C)[nH]c(=O)c2c1	3	5.6*	-10	0	-1	1
Cn1c(=O)c2ccccc2n2c(SCC(=O)Nc3ccc(F)cc3)nnc12	5	-1	10	0	x	x
Cc1ccc2nc3ccc(N4CCCC4)nn3c(=O)c2c1	-60	0	1	0	x	x
Cc1ccc(CC(=O)NCc2nc(-c3ccccc3)no2)cc1	1	5.7*	0	0	0	-5
Cc1ccc2occ(C(=O)c3ccccc3Cl)c(=O)c2c1	11	7.7*	10	0	1	-6
COc1cc(CNC(=O)CCCC/C=C/C(C)C)ccc1O	-12	7.6*!	-7	0	0	-6
CC(=O)N(/N=C1\Sc2ccccc2C1=O)c1cccc(C)c1	-42	-1	0	0	x	x
CNC(=O)c1cc(-c2ccc(C)cc2)nc2ccccc12	-5	5.4*	11	1	-2	-13
CCOc1ccc(C(=O)Nc2nnc(S(=O)(=O)N3CCCCC3)s2)cc1	-16	5.0*	9	0	0	-1
COCCn1c(C)cn2c3c(=O)n(CC(=O)OC)c(=O)n(C)c3nc12	4	1	12	0	x	x
O=C(O)c1cc([N+](=O)[O-])ccc1C(=O)Nc1cccc(O)c1	12	-1	4	0	x	x
Cc1cc(=O)[nH]c(SC(C)C(=O)Nc2cccc(Cl)c2)n1 (stereo unspecified)	-14	8.7*	-24	0	-1	-4
O=C(CC1C(=O)NCCN1CC(c1ccccc1)c1ccccc1)NC1CCC(O)CC1 (stereo unspecified)	2	5.3*	12	0	-1	-7
CCN1C(=O)/C(=C\c2cc(C)n(-c3ccccc3C)c2C)C(C(=O)OC)=C1C	-14	1	17	0	x	x
COc1ccccc1CNC(=O)c1nnn(Cc2ccccc2)c1N	-6	14*	-4	0	-1	-11
CCOC(=O)c1ccc2nc(NC(=O)CCc3ccccc3)sc2c1	-2	1	-3	0	x	x
CC(C)OC1(C(F)(F)F)NC(=O)N(c2cccc(C(F)(F)F)c2)C1=O (stereo unspecified)	3	2	13	0	x	x
COc1cc(NC(=O)C2CCCCC2)c2ncccc2c1	5	5.3*	5	0	0	6
Cc1cn2c(=O)c(C(=O)Nc3ccccc3C)cnc2s1	-36	2	-2	0	x	x
CC(=O)c1cccc(NS(=O)(=O)c2cc(C(=O)Nc3ccc(C(=O)O)cc3)ccc2C)c1	7	-1	16	0	x	x
Cc1ccc(C)c(OCC(=O)O/N=C(\N)c2ccc(Br)cc2)c1	-7	1	-2	0	x	x
COCCOC(=O)c1[nH]c2c(c1C)C(=O)C(C(=O)OC)C(C)C2 (stereo unspecified)	-10	-1	-15	0	x	x
SMILES	TEAD-YAP inh	GPR151 ag	MITF primary	FBW7 act	GPR151 conf act	GPR119 ag
Cc1ccc(C(=O)c2nocc2C(=O)c2cccs2)cc1	2	6.1*	1	0	0	-8
Cc1cc2oc(=O)cc(C)c2cc1NC(=O)C(C)C	-3	1	18	0	x	x
COC(=O)c1c(NC(=O)C(F)(F)F)sc(Cc2ccccc2)c1C	5	1	-7	0	x	x
O=[N+]([O-])c1ccc(S(=O)(=O)N2CCN=C2SCc2cccc(F)c2)cc1	6	0	10	0	x	x
S=C1NC2=C(C(c3ccc(Br)cc3)N1)N1CCC2CC1 (stereo unspecified)	4	5.7*	15	0	-1	-9
CCc1c(C(=O)Nc2ccc(C)c(F)c2)[nH]c(C)c1C(C)=O	-12	12*	2	0	-1	-8
COc1cc2c(cc1NC(=O)c1ccoc1C)oc1ccccc12	-65	5.2*	-6	0	0	3
O=C(Nc1cccc(O)c1)c1cc([N+](=O)[O-])ccc1Cl	15	6.4*	-6	0	1	1
COc1ccc(NC(=O)c2nnn(Cc3ccccc3)c2N)cc1	-23	8.1*	9	0	0	6
O=C(c1cccc(F)c1)N1CCN(Cc2cccc(Oc3ccccc3)c2)CC1	-16	2	38	0	x	x
COc1cccc2c1CC(C(=O)Nc1ccc(-c3cn[nH]c3C)cc1OCCN(C)C)CO2 (stereo unspecified)	7	6.8*	10	0	0	-2
Nc1ccc(-c2nc3ccc(N)cc3[nH]2)cc1	-17	-5	-13	0	x	x
Oc1ccc(/C=N/Nc2nnc3c(n2)[nH]c2ccccc23)cc1	-31	-1	23	0	x	x
C#C[C@]1(OC(C)=O)CC[C@H]2[C@@H]3CCC4=CC(=O)CC[C@@H]4[C@H]3CCC21C (stereo partly specified)	x	9.3*	-1	0	-1	-4
Cc1cc(=O)n2nc(N3CCCC3C(=O)NCCCN3CCCCC3)sc2n1 (stereo unspecified)	-2	5.0*	5	0	1	-13
CCCCC(=O)Nc1cccc(NC(=O)COc2ccc([N+](=O)[O-])cc2)c1	1	11*	9	0	-1	7
CCOC(=O)CCc1c(C)nc2nc(CNC(=O)c3ccccc3)nn2c1C	0	5.2*	-7	0	0	-2
CCOC(=O)c1ccccc1NC(=O)CN1CCN(Cc2nc3ccccc3[nH]2)CC1	4	0	0	0	x	x
CC(=O)Nc1nnc(COc2ccc(Br)cc2)s1	-18	7.9*	12	0	0	-6
COc1ccc(N2CC(=O)N/C2=N\c2nc(C)cc(C)n2)cc1OC	8	1	-13	0	x	x
Cc1ccc(NS(=O)(=O)c2ccc(NC(=O)CCCOc3ccccc3)cc2)cc1	-10	6.7*	10	0	1	4
COc1ccc(N2CC(O)=C(c3nc4ccccc4[nH]3)C2=N)cc1Cl	-18	6.0*	0	0	0	-3

High-throughput results as filed in PubChem BioAssay.
